Data taken from PubChem BioAssay (Tox21).
Inconclusive results are not listed. Active and inactive are the calls of the source. Calls follow the shape of the dose curve; as a rule, active = well fitted curve in the direction sought with a large enough effect in the repeat runs; inconclusive = weak or mixed curves; inactive = no such curve, though single readings can be large; an effect the other way counts as inactive or inconclusive.

Assays:
[1] = A CellTox Green Cytotoxicity Assay to monitor cytotoxicity in HEK293 cells - 40 hour (AID 1224871); also: nearly all actives have a fitted effect of over 45% in size; also: potency is read from the fitted curve at half-maximal effect
In short: (§1)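 Read-out: fluorescence of a cell-impermeant cyanine dye staining DNA of dead cells, proportional to cytotoxicity. HEK293, 600 cells/well with reagent, compound (23 nL DMSO) added after 5 h; reads at 0, 8, 16, 24, 32, 40 h.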

[2] = qHTS RealTime-Glo MT Cell Viability Assay in HEK293 cells - 16 hour (AID 1224872); also: nearly all actives have a fitted effect of over 50% in size; also: potency is read from the fitted curve at half-maximal effect; as to activity change, negative = cytotoxicity: top concentration of the series differs between compounds
In short: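 Viability tracked continuously by luminescence as live cells reduce a prosubstrate for NanoLuc; HEK293 cells preincubated 5 h, compound-treated at 37 C, and read at 0, 8, 16, 24, 32 and 40 h.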

[3] = qHTS RealTime-Glo MT Cell Viability Assay in HepG2 cells - 8 hour (AID 1224873); also: nearly all actives have a fitted effect of over 55% in size; also: potency is read from the fitted curve at half-maximal effect
In short: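 HepG2 cells mixed with RealTime-Glo MT reagents (NanoLuc plus cell-permeant prosubstrate) were seeded at 600 cells/well, incubated 5 h at 37 C/5% CO2, then pinned with compounds in DMSO; nonlytic luminescence tracked viability during 40 h treatment.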

[4] = qHTS RealTime-Glo MT Cell Viability Assay in HEK293 cells - 40 hour (AID 1224874); conditions: RealTime-Glo luminescence; max response: stronger effect = lower value; also: nearly all actives have a fitted effect of over 50% in size; also: potency is read from the fitted curve at half-maximal effect
In short: (§2)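 Luminescence readout at each listed time point; HEK293, 600 cells/well, RealTime-Glo MT reagent added with cells; compounds pinned (23 nL in DMSO) after 5 h at 37 C; continuous culture at 37 C.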

[5] = A CellTox Green Cytotoxicity Assay to monitor cytotoxicity in HEK293 cells - 24 hour (AID 1224875); also: nearly all actives have a fitted effect of over 45% in size; also: potency is read from the fitted curve at half-maximal effect; as to activity change: series mostly up to about 77 µM
In short: as §1

[6] = A CellTox Green Cytotoxicity Assay to monitor cytotoxicity in HepG2 cells - 16 hour (AID 1224876); also: nearly all actives have a fitted effect of over 45% in size
In short: (§3)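 HepG2, 600 cells/well premixed w/ CellTox Green; 5 h settle, 37 C/5% CO2; pintool cpd add (DMSO); 37 C, 40 h; fluorescence read at 0, 8, 16, 24, 32, 40 h.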

[7] = qHTS RealTime-Glo MT Cell Viability Assay in HepG2 cells - 32 hour (AID 1224877); also: nearly all actives have a fitted effect of over 55% in size; also: potency is read from the fitted curve at half-maximal effect
In short: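 Viability was tracked continuously by NanoLuc luminescence from prosubstrate reduced by living HepG2 cells, at successive time points over 40 h of compound exposure. Cells with reagent were preincubated 5 h at 37 °C before compound addition.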

[8] = A CellTox Green Cytotoxicity Assay to monitor cytotoxicity in HepG2 cells - 24 hour (AID 1224878); also: nearly all actives have a fitted effect of over 45% in size; also: potency is read from the fitted curve at half-maximal effect
In short: as §3

[9] = qHTS RealTime-Glo MT Cell Viability Assay in HEK293 cells - 0 hour (AID 1224880)
In short: as §2

[10] = A CellTox Green Cytotoxicity Assay to monitor cytotoxicity in HepG2 cells - 40 hour (AID 1224879); also: nearly all actives have a fitted effect of over 40% in size; also: potency is read from the fitted curve at half-maximal effect
In short: as §3
% is scaled to controls: 0 for no effect and ±100 for the full control effect.

C[C@H]1CCC[C@H](O)CCCCCc2cc(O)cc(O)c2C(=O)O1
active: Potency [2] 34.9 µM | Potency [4] 24.7 µM
inactive: Potency [1] | Potency [3] | Potency [5] | Potency [6] | Potency [7] | Potency [8] | outcome [9]

CCCCCCBr
inactive: Potency [1] | Potency [2] | Potency [3] | max response [4] 13.7% | Potency [5] | Potency [6] | Potency [7] | Potency [8] | Potency [10] | outcome [9]

CN(N=O)C(N)=O
inactive: Potency [1] | Potency [2] | Potency [3] | max response [4] 10.1% | Potency [5] | Potency [6] | Potency [7] | Potency [8] | Potency [10] | outcome [9]

CC(=O)C(Cl)Cl
inactive: Potency [1] | Potency [2] | Potency [3] | max response [4] 7% | Potency [5] | Potency [6] | Potency [7] | Potency [8] | outcome [9]

CCOP(=S)(OCC)SCSc1ccc(Cl)cc1
inactive: Potency [1] | Potency [2] | Potency [3] | max response [4] -2.07% | Potency [6] | Potency [7] | Potency [8] | Potency [10] | outcome [9]

[O]=[Cd]
inactive: Potency [1] | Potency [2] | Potency [3] | max response [4] 15.5% | Potency [7] | Potency [8] | Potency [10] | outcome [9]

ClC(Cl)(Cl)C(Cl)(Cl)Cl
inactive: Potency [1] | Potency [2] | Potency [3] | max response [4] 2.47% | Potency [6] | Potency [7] | Potency [8] | Potency [10] | outcome [9]

Nc1c(Br)cc([N+](=O)[O-])cc1[N+](=O)[O-]
inactive: Potency [1] | Potency [2] | Potency [3] | max response [4] -10.5% | Potency [6] | Potency [7] | Potency [8] | Potency [10] | outcome [9]

ClC(Cl)Br
inactive: Potency [1] | Potency [2] | Potency [3] | max response [4] 8.21% | Potency [5] | Potency [8] | Potency [10] | outcome [9]

Cc1ncsc1CCCl
inactive: Potency [1] | Potency [2] | Potency [3] | max response [4] 3.38% | Potency [6] | Potency [7] | Potency [8] | Potency [10] | outcome [9]

O=C1OC(c2ccc(O)c(S(=O)(=O)O)c2)(c2ccc(O)c(S(=O)(=O)O)c2)c2c(Br)c(Br)c(Br)c(Br)c21
inactive: Potency [1] | Potency [2] | Potency [3] | max response [4] 11.8% | Potency [5] | Potency [8] | Potency [10] | outcome [9]

Clc1ccccc1N1CCNCC1
inactive: Potency [1] | Potency [2] | Potency [3] | max response [4] 7.31% | Potency [5] | Potency [7] | Potency [8] | Potency [10] | outcome [9]

N#CCCC#N
inactive: Potency [1] | Potency [2] | Potency [3] | max response [4] 17.5% | Potency [8] | Potency [10] | outcome [9]

C[C@]12CC[C@H]3[C@@H](CC=C4C[C@@H](O)CC[C@@]43C)[C@@H]1CC[C@@H]2O
inactive: Potency [1] | Potency [2] | Potency [3] | max response [4] 8.6% | Potency [6] | Potency [7] | Potency [8] | Potency [10] | outcome [9]

CCC1(c2ccccc2)C(=O)NC(=O)NC1=O
inactive: Potency [1] | Potency [2] | Potency [3] | max response [4] 17.3% | Potency [7] | Potency [8] | Potency [10] | outcome [9]

CCC(C)(C)c1cc(-n2nc3ccccc3n2)c(O)c(C(C)(C)CC)c1
active: Potency [2] 24.9 µM | Potency [4] 22.2 µM
inactive: Potency [1] | Potency [3] | Potency [6] | Potency [7] | Potency [8] | Potency [10] | outcome [9]

COP(=S)(OC)Oc1c(Cl)cc(C)cc1Cl
inactive: Potency [1] | Potency [2] | Potency [3] | Potency [5] | Potency [6] | Potency [7] | Potency [8] | Potency [10] | outcome [9]

O=C(O)c1cccc(Cl)c1
inactive: Potency [1] | Potency [2] | Potency [3] | max response [4] 4.06% | Potency [6] | Potency [7] | Potency [8] | Potency [10] | outcome [9]

N#CC(CCc1ccc(Cl)cc1)(Cn1cncn1)c1ccccc1 (configuration not stated)
inactive: outcome [9]
active: Potency [1] 49 µM | Potency [2] 21.9 µM | Potency [3] 38.9 µM | Potency [4] 17.4 µM | Potency [7] 43.6 µM | Potency [8] 21.9 µM | Potency [10] 24.5 µM

BrCCCCCCBr
inactive: Potency [1] | Potency [2] | Potency [3] | max response [4] 2.7% | Potency [6] | Potency [7] | Potency [8] | Potency [10] | outcome [9]

Fc1cc(Br)ccc1CBr
inactive: Potency [1] | Potency [2] | Potency [3] | max response [4] -0.0441% | Potency [6] | Potency [8] | Potency [10] | outcome [9]

N#CC(Cl)(Cl)Cl
inactive: Potency [1] | Potency [2] | Potency [3] | max response [4] 3.49% | Potency [6] | Potency [8] | Potency [10] | outcome [9]

COc1cccc(C(=O)NN(C(=O)c2cc(C)cc(C)c2)C(C)(C)C)c1C
active: Potency [8] 0.616 µM
inactive: Potency [1] | Potency [2] | Potency [3] | max response [4] -10% | Potency [6] | Potency [10] | outcome [9]

COc1cc(C[C@@H](C)N)c(OC)cc1C
inactive: Potency [1] | Potency [2] | Potency [3] | max response [4] -9.2% | Potency [5] | Potency [7] | Potency [8] | Potency [10] | outcome [9]

O=c1oc2ccccc2c(O)c1C1CCCc2ccccc21 (configuration not stated)
inactive: Potency [1] | Potency [2] | Potency [3] | max response [4] 14.6% | Potency [5] | Potency [7] | Potency [8] | Potency [10] | outcome [9]

CC(C)CC(N(C)C)C1(c2ccc(Cl)cc2)CCC1 (configuration not stated)
inactive: Potency [2] | Potency [3] | max response [4] -6.91% | Potency [7] | outcome [9]
active: Potency [1] 23.9 µM | Potency [5] 23.9 µM

CC1=C(C(=O)O)N2C(=O)[C@@H](N)[C@H]2SC1
inactive: cytotoxicity increase [1] -14.9% [at 15.8 µM] | activity change, negative = cytotoxicity [2] 1.93% [at 15.8 µM] | viability change, negative = cytotoxic [3] 1.32% [at 15.8 µM] | max response [4] 1.69% | activity change [5] -5.37% [at 15.8 µM, stronger effect = higher value] | cytotoxicity [8] -8.35% [at 15.8 µM] | cytotoxicity increase [10] -6.02% [at 15.8 µM] | activity change, negative = cytotoxicity [9] 1.57% [at 15.8 µM]
